The results in this text go back to the supplement of paper PMC13380429.

The structures appear in SMILES notation.

Assay [1] concerns Vero E6 infected with SARS-CoV-2. Put plainly: morphology score (similarity to uninfected cells); higher = more like uninfected cells. Conditions: 24 h.
For assay [2] the test system is unchanged. As to the kind of experiment: SARS-CoV-2 infection rate relative to infected DMSO; higher = more infection, active = 60 or less. The settings on record: 24 h.

`Cc1cn(-c2cc(NC(=O)c3ccc(C)c(Nc4nccc(-c5cccnc5)n4)c3)cc(C(F)(F)F)c2)cn1` [nilotinib] (10 µM): the morphology score in assay [1] is 0.334. The SARS-CoV-2 infection rate in assay [2] was 96.5% (inactive).
Taken in the same sequence, the figures for `CCN(CC)CCNC(=O)c1ccccc1I` (10 µM) were 0.221 and 91% (inactive).
In the same order, the values of `CC(C)Oc1cccc(CC(=O)N2CCC[C@](CC[N+]34CCC(c5ccccc5)(CC3)CC4)(c3ccc(Cl)c(Cl)c3)C2)c1` (10 µM) are 0.0196 and 110% (inactive).
The compound `CCCCCCN(CCCCCC)C(=O)Cc1c(-c2ccc(F)cc2)[nH]c2ccccc12` (10 µM) gave a morphology score in assay [1] of -0.0301. Also, the SARS-CoV-2 infection rate in assay [2] was 106% (inactive).
In turn, `CNC(=O)c1c(I)c(NC(C)=O)c(I)c(C(=O)O)c1I` [iothalamic-acid-d3] (10 µM) yielded a morphology score in assay [1] of 0.143. Also, the SARS-CoV-2 infection rate in assay [2] is 104% (inactive).
`COC(=O)Nc1nc2cc(SC(C)C)ccc2[nH]1` [methiazole] (0.833333 µM): in assay [1], the morphology score is -0.254. Moreover, the SARS-CoV-2 infection rate in assay [2] was 120% (inactive).
In the same order, the values of `O=C(Nc1ccc(-c2ccnc(Nc3ccc(N4CCOCC4)cc3)n2)cc1)C1CCCN1` (stereo not given) (10 µM) are 0.607 and 73.5% (inactive).
`O=C(O[C@H]1CN2CCC1CC2)N(Cc1cc(F)c(F)c(F)c1)c1cccc(F)c1` [tarafenacin] (10 µM) gave a morphology score in assay [1] of 0.371. For the same compound, the SARS-CoV-2 infection rate in assay [2] was 74% (inactive).
For the compound `Nc1nccc(-c2c(-c3ccc(F)cc3)ncn2C2CCCCC2)n1` (0.833333 µM), the morphology score in assay [1] was found to be 0.197. The SARS-CoV-2 infection rate in assay [2] was 103% (inactive).
In the same order, the values of `Oc1c(Cl)cc(Cl)cc1Sc1cc(Cl)cc(Cl)c1O` [bithionol] (10 µM) are -0.096 and 106% (inactive).
In the same order, the values of `O=C(Nc1cc(Oc2cc(F)c(NC(=O)C3(C(=O)Nc4ccc(F)cc4)CC3)cc2F)ccn1)C1CC1` [altiratinib] (10 µM) are 0.122 and 88.5% (inactive).
`CCOc1cccc(NC(=O)c2ccc(N3CCCC3)c(C(F)(F)F)c2)c1` (10 µM): in assay [1], the morphology score turned out to be 0.0793. The SARS-CoV-2 infection rate in assay [2] is 102% (inactive).
Consider `CCCN(CCC)S(=O)(=O)c1ccc(C(=O)O)cc1` [probenecid] (10 µM), for which, in assay [1], the morphology score was -0.0854. Further, the SARS-CoV-2 infection rate in assay [2] is 106% (inactive).
In the same order, the values of `CN(C)CCOC(c1ccc(Cl)cc1)c1ccccn1` (stereo not given) [carbinoxamine] (10 µM) are 0.075 and 96% (inactive).
In the same order, the values of `CCOc1ccccc1C(=O)O` [2-ethoxybenzoic-acid] (10 µM) are 0.0437 and 115% (inactive).
Taken in the same sequence, the figures for `Cc1cc(-n2c(=O)[nH]c(=O)n(C)c2=O)ccc1Oc1ccc(SC(F)(F)F)cc1` [toltrazuril] (10 µM) were 0.184 and 107% (inactive).
The compound `CCCNCCc1ccc(NS(=O)(=O)c2ccc(OC(F)(F)F)cc2)cc1` (10 µM) displayed a morphology score in assay [1] of -0.19. In addition, the SARS-CoV-2 infection rate in assay [2] was 110% (inactive).
In the same order, the values of `COc1cc2nccc(Oc3ccc(NC(=O)NC4CC4)c(Cl)c3)c2cc1C(N)=O` [lenvatinib] (10 µM) are 0.239 and 100% (inactive).
In the same order, the values of `CN1CCC[C@@H]1Cc1c[nH]c2ccc(CCS(=O)(=O)c3ccccc3)cc12` [eletriptan] (10 µM) are 0.207 and 102% (inactive).
Turning to `CCC1(c2ccc(N)cc2)CCC(=O)NC1=O` (stereo not given) [aminoglutethimide] (10 µM), the morphology score in assay [1] is -0.0825. In addition, the SARS-CoV-2 infection rate in assay [2] was 110% (inactive).
Taken in the same sequence, the figures for `Cc1ccccc1-n1c(CF)nc2ccc(N)cc2c1=O` [afloqualone] (10 µM) were 0.166 and 96% (inactive).
As for `COc1cc2c(Oc3ccc(NC(=O)C4(C(=O)Nc5ccc(F)cc5)CC4)cc3F)ccnc2cc1OCCCN1CCOCC1` [foretinib] (10 µM), in assay [1], the morphology score is 0.152. In assay [2], the SARS-CoV-2 infection rate was 106% (inactive).
Taken in the same sequence, the figures for `COc1ccc2nc(NC(=O)Nc3ccccc3)sc2c1` [frentizole] (10 µM) were -0.0784 and 114% (inactive).
For `Cc1cccc(C)c1NC(=O)c1ccccc1C(=O)O` [ftaxilide] (10 µM), the morphology score in assay [1] is -0.12. Further, the SARS-CoV-2 infection rate in assay [2] is 106% (inactive).
In the same order, the values of `OC(c1ccc(-c2ccc(CN3CCN(Cc4ccncc4)CC3)cc2)c(F)c1)(C(F)(F)F)C(F)(F)F` (10 µM) are -0.228 and 104% (inactive).
For the compound `CCCCn1c(-c2ccccc2)nc(-c2ccccc2)c1CN(Cc1ccc2c(c1)OCO2)Cc1ccc2c(c1)OCO2` (10 µM), the morphology score in assay [1] turned out to be 0.139. Further, in assay [2], the SARS-CoV-2 infection rate was 99.5% (inactive).
Taken in the same sequence, the figures for `O=C1CCc2cc(OCCCCc3nnnn3C3CCCCC3)ccc2N1` [cilostazol] (10 µM) were -0.112 and 110% (inactive).
Taken in the same sequence, the figures for `NCCS(=O)(=O)O` [taurine] (10 µM) were 0.19 and 94.5% (inactive).
Taken in the same sequence, the figures for `O=C1Cc2c([nH]c3ccc(Br)cc23)-c2ccccc2N1` [kenpaullone] (10 µM) were 0.533 and 69.5% (inactive).
In the case of `COc1cc(N2CCC(N)CC2)ccc1Nc1ncc(Cl)c(-c2c[nH]c3ccccc23)n1` (0.833333 µM), in assay [1], the morphology score turned out to be 0.205. Further, in assay [2], the SARS-CoV-2 infection rate was 102% (inactive).
